Each structure is given as a SMILES string. Screen size: about 5,400 compounds; about 190 (3.5%) showed an effect of 50% or more. The sample holds strong results, similar compounds and a random draw of the others, so the mix is not that of the screen.

For this assay, the system named is Vero-E6. The assay is described as follows: primary screen, phospholipidosis by LipidTOX staining; higher = more effect of the substance. The note with it: 10 µM. Put shortly:
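Drug-induced phospholipidosis detected with HCS LipidTOX Red reagent in Vero-E6 cells. Compounds tested at 10 μM, with amiodarone (10 μM) as positive control and DMSO (0.1 v/v %) as vehicle.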
On to `O=C([O-])c1cc2cc(Cc3cccnc3)ccc2o1`, for which the result_ITMP is given as -0.95%.
Take `Cc1ccc(Cl)c(Nc2ccccc2C(=O)[O-])c1Cl`: the result_ITMP is reported as -2.49%.
As for `Cn1cnc2c(NCc3ccccc3)nc(NCCO)nc21`, the result_ITMP is listed as -1.91%.
As to `CCN1C(=O)CN=C2NC=C(c3ccc(-c4nnc[nH]4)nc3C)N=C21`, the result_ITMP is -2.57%.
For `OC[C@H]1O[C@@H]2O[C@H]3[C@H](O)[C@@H](O)[C@@H](O[C@H]4[C@H](O)[C@@H](O)[C@@H](O[C@H]5[C@H](O)[C@@H](O)[C@@H](O[C@H]6[C@H](O)[C@@H](O)[C@@H](O[C@H]7[C@H](O)[C@@H](O)[C@@H](O[C@H]8[C@H](O)[C@@H](O)[C@@H](O[C@H]1[C@H](O)[C@H]2O)O[C@@H]8CO)O[C@@H]7CO)O[C@@H]6CO)O[C@@H]5CO)O[C@@H]4CO)O[C@@H]3CO`, the result_ITMP is on record as -4.2%.
As for `C[C@H]1[C@H](OC(=O)CCC(=O)O)O[C@@H]2O[C@@]3(C)CC[C@H]4[C@H](C)CC[C@@H]1[C@@]24OO3`, the figure is 7.77%; as for `CCn1c(=O)/c(=C2\Sc3ccccc3N2C)s/c1=C/c1cccc[n+]1CC`, -7.97%; as for `CC[C@@H]1C(=O)N(C)c2cnc(Nc3ccc(C(=O)N[C@H]4CC[C@H](N5CCN(CC6CC6)CC5)CC4)cc3OC)nc2N1C(C)C`, 81.5%.
`C=C[C@@]1(C)CC(=O)[C@]2(O)[C@@]3(C)[C@@H](O)CCC(C)(C)[C@@H]3[C@H](O)[C@H](OC(C)=O)[C@@]2(C)O1`: the result_ITMP is recorded as -2.23%.
On to `CC(C)(COP(=O)([O-])OP(=O)([O-])OC[C@H]1O[C@@H](n2cnc3c(N)ncnc32)[C@H](O)[C@@H]1OP(=O)([O-])O)[C@@H](O)C(=O)NCCC(=O)NCCS`, for which the result_ITMP was -4.31%.
With `NC1C[C@H]1c1ccccc1` (stereo partly drawn), the result_ITMP is reported as -1.26%.
As for `c1ccc2c(Cc3c[nH]c4ccccc34)c[nH]c2c1`, the figure is -4.8%.
As for `O[C@@H]1CCCC[C@H]1N1CCC(c2ccccc2)CC1` (racemic), the figure is -4.38%; as for `CCCCCCCCCCCCCCCC=O`, -3.07%; as for `CN1CCCN(C(c2ccccc2)c2ccc(Cl)cc2)CC1` (stereo not drawn), 82.5%.
As for `CN1CCN(C(=O)CN[C@@H]2C[C@H]2c2ccc(OCc3ccccc3)cc2)CC1`, the figure is 87.7%; as for `COc1ccccc1N1CCN(CCCCNC(=O)c2ccc(-c3ccc(C(C)=O)cc3)cc2)CC1`, 6.35%; as for `c1ccc2nc(N3CCNCC3)ccc2c1`, 9.23%.
Consider `CC1(C)S[C@@H]2[C@H](NC(=O)C(C(=O)[O-])c3ccsc3)C(=O)N2[C@H]1C(=O)[O-]` (stereo partly drawn), for which the result_ITMP is -2.7%.
As to `C[C@@H]([C@H](C)O)[C@H](N)C(=O)O`, the result_ITMP is given as 0.75%.
Take `c1cc2c(c(N3CCNCC3)c1)OCCO2`: the result_ITMP is -1.86%.
With `C[C@]12C=CC(=O)C=C1CCC1C2[C@@H](O)C[C@@]2(C)C1CC[C@]2(O)C(=O)COP(=O)([O-])[O-]` (stereo partly drawn), the result_ITMP is recorded as -4.14%.
On to `COc1cc(N2CCC(N(C)C)CC2)ccc1Nc1ncc(Cl)c(Nc2ccccc2P(C)(C)=O)n1`, for which the result_ITMP is listed as 51.8%.
Take `CCOC(=O)c1ccc(-n2cc(Cc3cnc(OCC)nc3)c(=O)nc2SCc2ccc(F)cc2)cc1`: the result_ITMP is on record as -1.15%.
As for `N/C(=N\Cc1ccccc1)NC(=O)c1nc(Cl)c(N)nc1N`, the figure is 17.2%; as for `C[C@H](Cc1ccc(OCC(=O)[O-])cc1)NC[C@H](O)c1cccc(Cl)c1`, -1.85%; as for `CCC(C)CNCC(=O)N1CCc2sccc2C1COc1cccc(C)c1` (stereo not drawn), 57.8%.
Consider `OCCN1CCN(CCCN2c3ccccc3Sc3ccc(Cl)cc32)CC1`, for which the result_ITMP is on record as 84.7%.
As for `Cc1cc(/C=C2\SC(=O)N(c3ccccc3)C2=O)c(C)n1-c1cccnc1`, the figure is -6.01%; as for `COc1cc2c(NC3CCN(C(C)C)CC3)nc(N3CCC(F)(F)CC3)nc2cc1OCCCN1CCCC1`, 8.94%; as for `Nc1ccc(C(=O)[O-])c(O)c1`, -0.28%.
For `O=C(NOCC1CC1)c1ccc(F)c(F)c1Nc1ccc(I)cc1Cl`, the result_ITMP is on record as 1.02%.
As for `CN(C)CCCN1c2ccccc2Sc2ccc(Cl)cc21`, the figure is 104%; as for `COc1ccc2cc(-c3[nH]c(-c4ccc(S(C)=O)cc4)nc3-c3ccncc3)ccc2c1` (stereo not drawn), -3.68%; as for `CC(=O)c1ccc2c(c1)N(CCCN(C)C)c1ccccc1S2`, 42.6%.
For `CNCCCN1c2ccccc2CCc2ccccc21`, the result_ITMP is on record as 36.6%.
Consider `CCOc1ccc(-c2ccc(Cn3c(CC(C)(C)C(=O)[O-])c(SC(C)(C)C)c4cc(OCc5ccc(C)cn5)ccc43)cc2)cn1`, for which the result_ITMP stood at 0.09%.
Turning to `Cc1nnc(SCC2=C(C(=O)[O-])N3C(=O)[C@@H](NC(=O)Cn4cnnn4)[C@H]3SC2)s1`, the result_ITMP was -0.51%.
With `CCCCN(CCCC)CC(O)c1cc(Cl)cc2c1-c1ccc(Cl)cc1/C2=C/c1ccc(Cl)cc1` (stereo not drawn) the figure was -0.63%.
With `CCN(CC)CCCCN1c2ccccc2Oc2ccc(Cl)cc21` the figure was 69.7%.
Turning to `CCOc1ccc(S(=O)(=O)[O-])c2cccnc12`, the result_ITMP is -2.55%.
As for `OCCN1CCN(CCCN2c3ccccc3Sc3ccc(C(F)(F)F)cc32)CC1`, the result_ITMP was 60.4%.
With `COc1cc[nH]c2ncc(C(=O)C(=O)N3CCN(C(=O)c4ccccc4)C[C@H]3C)c1-2` the figure was -6.29%.
Turning to `CC(=O)Nc1ccc(NC(=S)NC(=O)c2ccc(C(C)(C)C)cc2)cc1`, the result_ITMP is listed as 2.55%.
As for `COc1cccc([C@@H](C)NCCCc2ccccc2Cl)c1`, the figure is 70.1%; as for `CC(=O)C1=C(O)[C@]2(C)C(=CC1=O)Oc1c(C(C)=O)c(O)c(C)c(O)c12`, -3.21%; as for `C[C@]12CCC(=O)C=C1CCC1C2CC[C@@]2(C)C1CC[C@@H]2O` (stereo partly drawn), 2.46%.
As for `Cn1cc(/C=C2/C(=O)Nc3cccnc32)c2ccccc21`, the figure is 2.75%; as for `O=C(O)CCCCN(CCc1ccccc1OCc1ccc(CCc2ccccc2)cc1)Cc1ccc(C(=O)O)cc1`, 0.2%.
Turning to `C[C@@H](O[C@H]1OCCN(Cc2nn[nH]c2CN(C)C)[C@H]1c1ccc(F)cc1)c1cc(C(F)(F)F)cc(C(F)(F)F)c1`, the result_ITMP is listed as 71.2%.
On to `COc1cc(C(=O)NCc2ccc(OCCN(C)C)cc2)cc(OC)c1OC`, for which the result_ITMP is on record as -1.29%.
Consider `Cc1ccc(C(=O)C(C)CN2CCCCC2)cc1` (stereo not drawn), for which the result_ITMP is given as -4.52%.
On to `O=C(O)[C@@H]1C[C@@H](C2CCCCC2)CN1C(=O)CP(=O)(O)CCCCc1ccccc1`, for which the result_ITMP was -0.11%.
Turning to `CC(C)C[C@H](NC(=O)CNC(=O)[C@H](Cc1ccc(O)cc1)NC(=O)[C@H](CO)NC(=O)[C@H](Cc1c[nH]c2ccccc12)NC(=O)[C@H](Cc1c[nH]cn1)NC(=O)[C@@H]1CCC(=O)N1)C(=O)N[C@@H](CCCNC(=N)N)C(=O)N1CCC[C@H]1C(=O)NCC(N)=O`, the result_ITMP is 1.23%.
With `C=C[C@@]1(C)CC(=O)[C@]2(O)[C@@]3(C)[C@@H](O)CCC(C)(C)[C@@H]3C(OC(=O)CCN(C)C)C(OC(C)=O)[C@@]2(C)O1` (stereo partly drawn), the result_ITMP is 4.63%.
As for `CCc1cccc(CC)c1NC(=O)N1Cc2[nH]nc(NC(=O)c3ccc(N4CCN(C)CC4)cc3)c2C1`, the result_ITMP was 3.48%.
As to `CN1CCCC1CCSc1ccc(O)cc1` (stereo not drawn), the result_ITMP is on record as 2.34%.
With `CC(COc1ccccc1Cc1ccccc1)N1CCCCC1` (stereo not drawn) the figure was 72%; with `CC(CN(C)C)CN1c2ccccc2CCc2ccccc21` (stereo not drawn), 34.6%; with `O=C(CCc1ccncc1)NNC(=O)N1Cc2ccccc2Oc2ccc(Cl)cc21`, -1.3%.
As for `O=c1nc[nH]c2c1cnn2[C@@H]1O[C@H](CO)[C@@H](O)[C@H]1O`, the figure is 2.43%.
In the case of `Cc1c(N(C)CS(=O)(=O)[O-])c(=O)n(-c2ccccc2)n1C`, the result_ITMP was -4.64%.
With `c1cc2c(cc1[C@H]1OC[C@H]3[C@@H]1CO[C@@H]3c1ccc3c(c1)OCO3)OCO2` the figure was -6.11%; with `CN(C)CCCn1cc(C2=C(c3c[nH]c4ccccc34)C(=O)NC2=O)c2ccccc21`, -0.11%; with `COC(=O)C1=C(C)NC(C)=C(C(=O)NCCCN2CCC(c3ccccc3)(c3ccccc3)CC2)C1c1ccc([N+](=O)[O-])cc1` (stereo not drawn), 60.6%.
As for `COc1ccc(CCN(C)CCc2ccc(OC)c(OC)c2)cc1OC`, the figure is -1.15%.
Turning to `CCCCCS(=O)(=O)CCCCCCCCCCn1c(-c2ccc(O)cc2)c(C)c2cc(O)ccc21`, the result_ITMP is -3.27%.
With `Nc1c(S(=O)(=O)[O-])cc(Nc2cccc3ccccc23)c2c1C(=O)c1ccccc1C2=O` the figure was -11.1%.
As to `O=C([O-])C(Cl)Cl`, the result_ITMP came out at -4.51%.
As for `Nc1nc(=O)c2c([nH]1)NC[C@H](CNc1ccc(C(=O)N[C@@H](CCC(=O)[O-])C(=O)[O-])cc1)N2C=O`, the figure is -7.53%; as for `C[C@@H](O[C@H]1OCCN(Cc2nn(P(=O)(O)O)c(=O)[nH]2)[C@H]1c1ccc(F)cc1)c1cc(C(F)(F)F)cc(C(F)(F)F)c1`, 6.28%.
On to `C=C1/C(=C/C=C2\CCC[C@]3(C)[C@@H]([C@H](C)/C=C/[C@@H](C)C(C)C)CC[C@@H]23)C[C@@H](O)C[C@@H]1O`, for which the result_ITMP is given as -2.6%.
As to `CC(=O)c1ccc2c(c1)N(CCCN1CCC(CCO)CC1)c1ccccc1S2`, the result_ITMP is 50.4%.
Take `Cc1c(C(=O)Nc2ccc(N3C[C@@H](C)O[C@@H](C)C3)nc2)cccc1-c1ccc(OC(F)(F)F)cc1`: the result_ITMP is reported as -6.29%.
Consider `C[C@H]1Oc2cc(cnc2N)-c2c(nn(C)c2C#N)CN(C)C(=O)c2ccc(F)cc21` [R4A_0001637_001 / SPE_A23124853], for which the result_ITMP was determined as -7.18%.
As to `CC1=C(/C=C/C(C)=C/C=C/C(C)=C/C(=O)O)C(C)(C)CCC1` [R4A_0003961_001 / SPE_K71879491], the result_ITMP is listed as 4.7%.
As for `C[C@H](Nc1ncnc2[nH]cnc12)c1cc2ccc(F)cc2nc1-c1ccccn1` [R4A_0002240_001 / SPE_A58947127], the figure is 4.77%; as for `COc1cccc2c1C(=O)c1c(O)c3c(c(O)c1C2=O)C[C@@](O)(C(=O)CO)C[C@@H]3OC1C[C@H](N2CCO[C@H](OC)C2)C(O)[C@H](C)O1` (stereo partly drawn), 0.2%.

The record behind these values is publication PMC13083723 (Patterns, 2026).
